Screening results deposited in PubChem BioAssay by National Center for Advancing Translational Sciences (NCATS).
SMN2 splice enh: increases expression of the SMN2 splice variant | HEK293 SMN2-luciferase splicing reporter, luminescence, 30-36 h | Potency, µM (highest dose often 46.1 µM), inactives show top-dose activity change, positive = activation, usual class: activators | 210,000 compounds, 2.8% hits | AID 1458; note: % of control where 0% means no effect; nearly all actives have a fitted effect of over 55% in size
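HEK293 cells carry an SMN2 […]–luciferase reporter in which exon 7 inclusion puts luciferase in frame. Cells were plated 10-12 h before compound addition, then incubated 30-36 h at 37C. ONE-Glo luminescence was read; sodium butyrate at 4.5 mM final served as control.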
FLuc counter: firefly luciferase modulation, counter-screen for miR-21 project; P08659; purified FLuc, Km substrates, luminescence inhibition; Potency, µM (titrated, usually from 57.5 µM), without a hit: top-dose activity change, negative = inhibition, actives largely listed as inhibitors; 360,000 compounds, 6.9% hits; AID 588342;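 note: plate controls were vehicle for no effect and reference inhibitor for full effect; nearly all actives have a fitted effect of over 55% in size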
Target sequence (P08659 whole entry, looked up): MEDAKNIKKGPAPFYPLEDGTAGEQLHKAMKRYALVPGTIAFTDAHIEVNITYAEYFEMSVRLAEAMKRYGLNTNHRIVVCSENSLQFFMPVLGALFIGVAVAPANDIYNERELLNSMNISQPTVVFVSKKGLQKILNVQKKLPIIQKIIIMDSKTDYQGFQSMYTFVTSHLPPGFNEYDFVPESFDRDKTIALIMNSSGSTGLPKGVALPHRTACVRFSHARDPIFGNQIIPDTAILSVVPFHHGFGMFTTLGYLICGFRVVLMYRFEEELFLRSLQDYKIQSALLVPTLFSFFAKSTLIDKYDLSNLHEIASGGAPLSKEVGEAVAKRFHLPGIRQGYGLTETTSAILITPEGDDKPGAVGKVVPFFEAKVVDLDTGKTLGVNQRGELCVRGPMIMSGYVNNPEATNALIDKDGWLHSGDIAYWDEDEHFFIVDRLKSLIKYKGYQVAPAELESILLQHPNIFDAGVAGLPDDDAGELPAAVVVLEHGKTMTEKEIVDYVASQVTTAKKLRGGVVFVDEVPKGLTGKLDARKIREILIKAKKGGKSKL
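Purified P. pyralis luciferase, 10 nM final, with Km-level 10 uM D-luciferin and 10 uM ATP in 50 mM Tris acetate pH 7.5, 10 mM Mg acetate, 0.01% Tween-20, 0.05% BSA; 6-point qHTS titration about 60 µM downward; luminescence read.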
NPC1 promoter act: activators of NPC1 promoter | Huh7 NPC1 promoter luciferase reporter, 24 h | Potency, µM (doses to about 9.22 µM), inactives show at the top dose activation, most hits filed as activators | 320,000 compounds, 2.4% hits | AID 485313; note: % of control where 0% means no effect; nearly all actives have a fitted effect of over 60% in size
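Readout is luciferase luminescence, reflecting NPC1 promoter activation in stably transfected Huh7 cells after 24 h compound exposure at 37 °C in reduced-serum medium with 10% FBS.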
ELG1 DNA repair: inhibitors of ELG1-dependent DNA repair in HEK293T cells; HEK293T ELG1-luciferase reporter, luminescence, 16 h; DNA damage induced by 5-fluorouridine; Potency, µM (top dose mostly 46.1 µM), for the others: at the highest dose activity change, negative = inhibition, most hits filed as inhibitors; 330,000 compounds, 2.3% hits; note: % is set by controls: 0 for no effect and ±100 for the full control effect; nearly all actives have a fitted effect of over 55% in size
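Quantitative HTS, concentration-response format. 2,000 cells/well co-treated with 5-fluorouridine and compound, 16 hr in 5% CO2 at 37 °C; ONE-Glo luminescence read after 30 min.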
Rab9 promoter act: activators of Rab9 promoter; Huh7 Rab9 promoter-luciferase reporter, luminescence, 24 h; Potency, µM (doses to about 9.22 µM), inactives show at the highest dose activation, negative = inhibition, usual class: activators; 320,000 compounds, 2.8% hits; AID 485297; note: % of control where 0% means no effect; nearly all actives have a fitted effect of over 60% in size
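Luminescence read-out: Huh7 cells stably expressing Rab9-luciferase, treated 24 h with compound at 37 °C, then lysed with luciferase reagent for 10 min at ambient before reading.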
ELG1 genotoxic: induces genotoxicity in HEK293T cells with luciferase-tagged ELG1 | HEK293T ELG1-luciferase reporter, luminescence, 16 h | Potency, µM (titrated, usually from 46 µM), for the others: top-dose activity change, positive = activation, actives largely listed as activators | 330,000 compounds, 1.3% hits | AID 504466; note: % of control where 0% means no effect; nearly all actives have a fitted effect of over 60% in size
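Cells (2,000/well) expressing the ELG1-luciferase fusion are dosed by pin tool and kept 16 hr at 37 °C, 5% CO2. Signal comes from ONE-Glo luciferase reagent after 30 min at room temperature.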
* marks the source's active call; other numbers are inactive results. Compounds with a hit are over-represented: about 9.2% of the library has one in this group of screens. Calls come from the whole dose curve; as a rule, active = well fitted curve in the direction sought with a large enough effect; inconclusive = small, poorly fitted or top-dose-only effect, or another doubt; inactive = no such curve, though single readings can be large; an effect the other way counts as inactive or inconclusive. Potency is the fitted concentration of half-maximal effect.

What do the screens show for `CCOC(=O)c1cc(-c2nnc(-c3ccc(Cl)cc3)o2)c(C)nc1C`?
SMN2 splice enh: -18%; FLuc counter: 1%; NPC1 promoter act: 0%; ELG1 DNA repair: 0%; Rab9 promoter act: -3%; ELG1 genotoxic: 2%

Results for Fc1ccccc1-c1nc(-c2ccccc2)no1 ?
SMN2 splice enh: 11µM*; FLuc counter: 0.6µM*; NPC1 promoter act: 3.5µM*; ELG1 DNA repair: inconclusive; Rab9 promoter act: 2.8µM*; ELG1 genotoxic: inconclusive

Results for CC(=O)Nc1ccc2c(c1)OCCO2 ?
SMN2 splice enh: -7%; FLuc counter: 7%; NPC1 promoter act: -7%; ELG1 DNA repair: 18%; Rab9 promoter act: 8%; ELG1 genotoxic: -1%

Results for Clc1cccc(N/N=C/c2ccncc2)c1 ?
SMN2 splice enh: inconclusive; FLuc counter: 17µM*; NPC1 promoter act: 26%; ELG1 DNA repair: inconclusive; Rab9 promoter act: inconclusive; ELG1 genotoxic: inconclusive

How did CC1CN(C(=O)CCC(=O)NCc2cccs2)c2ccccc2O1 (stereo not given) do in these assays?
FLuc counter: -12%

Results for O=C(N/N=C/c1ccccn1)c1cc(-c2ccccc2Cl)n[nH]1 ?
SMN2 splice enh: -13%; FLuc counter: 24µM*; NPC1 promoter act: 3%; ELG1 DNA repair: 3%; Rab9 promoter act: -2%; ELG1 genotoxic: 8%

Results for CN(C)/C=C/c1oc2ccc(O)cc2c1[N+](=O)[O-] ?
SMN2 splice enh: 20%; FLuc counter: inconclusive; NPC1 promoter act: 26%; ELG1 DNA repair: inconclusive; Rab9 promoter act: 3.2µM*; ELG1 genotoxic: inconclusive

What do the screens show for `CCOC(=O)c1sc(NC(=O)c2ccc(C)o2)nc1C`?
SMN2 splice enh: 13µM*; FLuc counter: 6µM*; NPC1 promoter act: -23%; ELG1 DNA repair: inconclusive; Rab9 promoter act: -30%; ELG1 genotoxic: 5.8µM*

Results for CC(C)CC(NC(=O)OCC1c2ccccc2-c2ccccc21)C(=O)O (stereo not given) ?
SMN2 splice enh: 13µM*

What do the screens show for `COc1ccc(CC(=O)c2ccc(O)cc2O)cc1`?
SMN2 splice enh: -83%; FLuc counter: inconclusive; NPC1 promoter act: inconclusive; ELG1 DNA repair: inconclusive; Rab9 promoter act: inconclusive; ELG1 genotoxic: inconclusive

What do the screens show for `O=C(NC(c1cccnc1)C(F)(F)F)c1cc(COc2ccc3c(c2)CCCC3)on1` (stereo not given)?
FLuc counter: 15µM*; NPC1 promoter act: -3%; ELG1 DNA repair: inconclusive; Rab9 promoter act: 6%; ELG1 genotoxic: 12%

How did CC(N=C1NS(=O)(=O)c2ccccc21)C(=O)OCC(=O)N(C)C1CCS(=O)(=O)C1 (stereo not given) do in these assays?
FLuc counter: -1%; NPC1 promoter act: -2%; ELG1 DNA repair: 19%; Rab9 promoter act: -7%; ELG1 genotoxic: -1%

What do the screens show for `COc1ccccc1N(Cc1ccccc1)S(=O)(=O)c1cccc(C(=O)O)c1`?
SMN2 splice enh: 5µM*; FLuc counter: 0%; NPC1 promoter act: 1%; ELG1 DNA repair: 2%; Rab9 promoter act: 0%; ELG1 genotoxic: 1%

How did Cc1ccc(S(=O)(=O)CC(=O)c2ccc3c(c2)OCCO3)cc1 do in these assays?
FLuc counter: 13µM*; NPC1 promoter act: inconclusive; ELG1 DNA repair: -11%; Rab9 promoter act: inconclusive; ELG1 genotoxic: 0%

What do the screens show for `COc1cccc2cc(CC(=O)c3cc(C)ccc3C)c(=O)oc12`?
FLuc counter: 15µM*; NPC1 promoter act: 25%; ELG1 DNA repair: -1%; Rab9 promoter act: 23%; ELG1 genotoxic: -3%

Results for O=C(NCc1ccccn1)c1ccc(NS(=O)(=O)c2ccccc2)cc1 ?
FLuc counter: 2%; NPC1 promoter act: 1%; ELG1 DNA repair: -11%; Rab9 promoter act: -1%; ELG1 genotoxic: -3%

Results for Cc1cc(NC(=O)CC2CCCC2)n(-c2nc3ccccc3[nH]2)n1 ?
SMN2 splice enh: -35%; FLuc counter: 1%; NPC1 promoter act: 23%; ELG1 DNA repair: 23µM*; Rab9 promoter act: -2%; ELG1 genotoxic: -12%

Results for CC1(c2ccccc2)NC(=O)N(CC(=O)N(c2ccccc2)C2CCS(=O)(=O)C2)C1=O (stereo not given) ?
ELG1 DNA repair: 23%; ELG1 genotoxic: 1%

What do the screens show for `Cc1csc(NC(=O)c2ccc3c(c2)OCO3)n1`?
FLuc counter: 3.4µM*; NPC1 promoter act: inconclusive; ELG1 DNA repair: inconclusive; Rab9 promoter act: 18%; ELG1 genotoxic: inconclusive

Results for CN(CC(=O)Nc1ccc(N2CCOCC2)cc1)C(=O)c1cc(S(=O)(=O)N(C)C)ccc1Cl ?
FLuc counter: 15µM*; NPC1 promoter act: -2%; ELG1 DNA repair: inconclusive; Rab9 promoter act: 0%; ELG1 genotoxic: 13%

Results for Cc1cc(Oc2ccc(=O)[nH]n2)nc(Cl)n1 ?
FLuc counter: 15µM*; NPC1 promoter act: 1µM*; ELG1 DNA repair: inconclusive; Rab9 promoter act: 3.2µM*; ELG1 genotoxic: inconclusive

What do the screens show for `O=C(N/N=C/c1ccc2nccnc2c1)c1ccncc1`?
FLuc counter: inconclusive; NPC1 promoter act: -8%; ELG1 DNA repair: -1%; Rab9 promoter act: 0%; ELG1 genotoxic: -1%

How did CC(=O)c1sc(NC(=O)CN2C(=O)C3CCCCC3C2=O)nc1-c1ccccc1 (stereo not given) do in these assays?
FLuc counter: -1%; NPC1 promoter act: -3%; ELG1 DNA repair: inconclusive; Rab9 promoter act: -2%; ELG1 genotoxic: 0%

What do the screens show for `O=[N+]([O-])c1ccc(Cc2nnc(-c3ccc(F)cc3)o2)cc1`?
SMN2 splice enh: 5%; FLuc counter: -11%; NPC1 promoter act: inconclusive; ELG1 DNA repair: inconclusive; Rab9 promoter act: 1µM*; ELG1 genotoxic: -4%

Results for CC1CCN(c2nc3ccc(C(=O)NCc4ccc(Cl)cc4)cc3s2)CC1 ?
SMN2 splice enh: -57%; FLuc counter: 11µM*

What do the screens show for `Cc1ccc(C(=O)Oc2oc(-c3ccco3)nc2C=Nc2ccccc2)cc1`?
SMN2 splice enh: 23%; FLuc counter: 15µM*; NPC1 promoter act: 29%; ELG1 DNA repair: inconclusive; Rab9 promoter act: inconclusive; ELG1 genotoxic: 14%

How did NS(=O)(=O)c1ccc(Nc2nc(-c3ccc4ccccc4c3)cs2)cc1 do in these assays?
SMN2 splice enh: -47%; FLuc counter: -11%; NPC1 promoter act: -5%; ELG1 DNA repair: -19%; Rab9 promoter act: 5%; ELG1 genotoxic: -1%

How did CC(Oc1ccc2c3c(c(=O)oc2c1)CCCC3)C(=O)NCc1ccncc1 (stereo not given) do in these assays?
FLuc counter: -6%; NPC1 promoter act: -1%; ELG1 DNA repair: inconclusive; Rab9 promoter act: 1%; ELG1 genotoxic: -6%

What do the screens show for `COc1ccc(-n2ncc3c(N4CCN(c5cccc(C)c5C)CC4)ncnc32)cc1`?
FLuc counter: 0%; NPC1 promoter act: -10%; ELG1 DNA repair: 13%; Rab9 promoter act: -1%; ELG1 genotoxic: 1%
